About 79,000 compounds went through this panel and 15% of them were active in at least one assay; those are over-represented in the sample as a whole. Activity calls are given as the source filed them. Cut-off read from the data, not from the text of the source: active = growth inhibition above about 70%; inactive = the rest.
Legend:
[1] = NCI Yeast Anticancer Drug Screen. Data for the rad50 strain (AID 155);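 note: 0% = growth of vehicle-only cultures of the same strain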; conditions: S. cerevisiae rad50 strain growth inhibition, active compounds read high
Procedure, shortened: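 A DNA repair-deficient yeast mutant serves as the test organism; compound-induced growth inhibition is calculated against vehicle-treated cells.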

[2] = NCI Yeast Anticancer Drug Screen. Data for the mec2-1 strain (AID 157); conditions: S. cerevisiae mec2-1 strain, active compounds read high
Procedure, shortened: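 Readout is yeast growth inhibition, normalised to vehicle-treated controls, in the mec2-1 strain exposed to compound.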

[3] = NCI Yeast Anticancer Drug Screen. Data for the sgs1 mgt1 strain (AID 161);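 note: 0% = growth of cultures given vehicle only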; conditions: S. cerevisiae sgs1 mgt1 strain, active compounds read high
Procedure, shortened: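 Growth of a repair-deficient yeast mutant was monitored after compound treatment and expressed as inhibition relative to vehicle-treated cultures.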

[4] = NCI Yeast Anticancer Drug Screen. Data for the cln2 rad14 strain (AID 165);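 note: 0% = growth equal to vehicle treated cultures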; conditions: S. cerevisiae cln2 rad14 strain, active compounds read high
Procedure, shortened: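 Relative to vehicle controls, growth inhibition of compound-treated cln2 rad14 yeast was recorded.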

[5] = NCI Yeast Anticancer Drug Screen. Data for the bub3 strain (AID 167); conditions: S. cerevisiae bub3 mutant strain, active compounds read high
Procedure, shortened: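 Inhibition values come from growth of compound-treated mutant yeast normalised to vehicle-treated controls.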

[6] = NCI Yeast Anticancer Drug Screen. Data for the mlh1 rad18 strain (AID 175); conditions: S. cerevisiae mlh1 rad18 strain growth inhibition, active compounds read high
Procedure, shortened: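 Test agents were incubated with a yeast strain of defined genotype (DNA damage repair defect). Inhibition of growth was derived by comparison with vehicle-exposed cultures.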

[7] = at 5.0 µM (retest, dose inferred, filed as 0.5)
[8] = at 50.0 µM (retest, dose inferred, filed as 5.0)

Measured: growth inhibition

CC(=O)Nc1ccc2c(c1)Cc1cccc(F)c1-2
active: [1]; at 50.0 µM 70.3%
inactive: [1]; [7] 11% | [1]; [8] 14% | [2]; [7] 6% | [2]; [8] 5% | [2]; at 50.0 µM 17.7% | [3]; [7] 14% | [3]; [8] 3% | [3]; at 50.0 µM 22.4% | [4]; [7] 29% | [4]; [8] 7% | [4]; at 50.0 µM 9.1% | [5]; [7] 17% | [5]; [8] 8% | [5]; at 50.0 µM 61.9% | [6]; [7] -2% | [6]; [8] 1% | [6]; at 50.0 µM 32.1%

N#C/C=C/C=C/C#N
inactive: [1]; [7] 1% | [1]; [8] 2% | [1]; at 50.0 µM 24.4% | [2]; [7] 5% | [2]; [8] 2% | [3]; [7] 2% | [3]; [8] 3% | [3]; at 50.0 µM 6.95% | [4]; [7] -1% | [4]; [8] -3% | [5]; [7] -2% | [5]; [8] -5% | [6]; [7] -4% | [6]; [8] -1% | [6]; at 50.0 µM 56.3%
active: [2]; at 50.0 µM 79.8% | [4]; at 50.0 µM 78.4% | [5]; at 50.0 µM 99.5%

Nc1cc(F)c2c(c1F)C(=O)c1cc(F)ccc1-2
active: [1]; [8] 92% | [1]; at 50.0 µM 93.3% | [2]; [8] 70% | [3]; [8] 84% | [5]; [8] 72% | [6]; [8] 78% | [6]; at 50.0 µM 80.7%
inactive: [1]; [7] 15% | [2]; [7] 13% | [2]; at 50.0 µM 27.3% | [3]; [7] 2% | [3]; at 50.0 µM 55.4% | [4]; [7] 4% | [4]; [8] 41% | [4]; at 50.0 µM 26.5% | [5]; [7] 2% | [5]; at 50.0 µM 17.8% | [6]; [7] 5%

c1ccc2[nH]c(CN(CCN(Cc3nc4ccccc4[nH]3)Cc3nc4ccccc4[nH]3)Cc3nc4ccccc4[nH]3)nc2c1
active: [1]; [7] 97% | [1]; [8] 95% | [1]; at 50.0 µM 91.1% | [2]; [7] 97% | [2]; [8] 97% | [2]; at 50.0 µM 91.5% | [3]; [7] 99% | [3]; [8] 96% | [3]; at 50.0 µM 91% | [4]; [7] 99% | [4]; [8] 94% | [4]; at 50.0 µM 90.3% | [5]; [7] 99% | [5]; [8] 95% | [5]; at 50.0 µM 89% | [6]; [7] 96% | [6]; [8] 93% | [6]; at 50.0 µM 89.7%

CCOC(=O)Nc1cc2c(cn1)[nH]c1ccccc12
inactive: [1]; [7] -3% | [1]; [8] 46% | [1]; at 50.0 µM -0.8% | [2]; [7] 7% | [2]; at 50.0 µM -12.2% | [3]; [7] -1% | [3]; [8] 52% | [3]; at 50.0 µM 8.35% | [4]; [7] 1% | [4]; [8] 25% | [4]; at 50.0 µM -0.4% | [5]; [7] 2% | [5]; [8] 38% | [5]; at 50.0 µM 3.25% | [6]; [7] 5% | [6]; at 50.0 µM 5.3%
active: [2]; [8] 72% | [6]; [8] 86%

Cc1cnc2c(c1C)C(=O)c1ccccc1C2=O
inactive: [1]; [7] 27% | [1]; at 50.0 µM 64.4% | [2]; [7] 26% | [2]; at 50.0 µM 50.2% | [3]; [7] 27% | [4]; [7] 27% | [5]; [7] 32% | [6]; [7] 26%
active: [1]; [8] 92% | [2]; [8] 88% | [3]; [8] 81% | [3]; at 50.0 µM 87% | [4]; [8] 75% | [4]; at 50.0 µM 83.1% | [5]; [8] 91% | [5]; at 50.0 µM 84.1% | [6]; [8] 92% | [6]; at 50.0 µM 89.3%

Brc1ccc(-c2c3ccccc3cc3c2ccc2ccccc23)cc1
active: [4]; at 50.0 µM 74.5%
inactive: [1]; [7] 1% | [1]; [8] -14% | [1]; at 50.0 µM 42.9% | [2]; [7] 1% | [2]; [8] -10% | [2]; at 50.0 µM 30.2% | [3]; [7] 2% | [3]; [8] 1% | [3]; at 50.0 µM 47.8% | [4]; [7] -2% | [4]; [8] -24% | [5]; [7] -5% | [5]; [8] 26% | [5]; at 50.0 µM 38.1% | [6]; [7] -4% | [6]; [8] -9% | [6]; at 50.0 µM 47.1%

Cc1nc(C(N)=S)sc1/C(CC(=O)C(=O)Nc1cccc2ccc(O)cc12)=N\NC(=O)c1ccncc1
inactive: [1]; [7] 25% | [1]; [8] 31% | [1]; at 50.0 µM 21.8% | [2]; [7] 16% | [2]; [8] 18% | [2]; at 50.0 µM 7.5% | [3]; [7] 9% | [3]; [8] 28% | [3]; at 50.0 µM -4.85% | [4]; [7] 14% | [4]; [8] 33% | [4]; at 50.0 µM -10.8% | [5]; [7] 32% | [5]; [8] 29% | [5]; at 50.0 µM 13.1% | [6]; [7] 14% | [6]; [8] 35% | [6]; at 50.0 µM 16.4%

c1ccc(CCN(Cc2nc3ccccc3[nH]2)Cc2nc3ccccc3[nH]2)cc1
active: [1]; [8] 90% | [1]; at 50.0 µM 94.7% | [2]; [8] 92% | [2]; at 50.0 µM 93.2% | [3]; [8] 90% | [3]; at 50.0 µM 96% | [4]; [8] 93% | [4]; at 50.0 µM 82.6% | [5]; [8] 95% | [5]; at 50.0 µM 89.2% | [6]; [8] 91% | [6]; at 50.0 µM 95.5%
inactive: [1]; [7] 3% | [2]; [7] -3% | [3]; [7] -3% | [4]; [7] -12% | [5]; [7] 0% | [6]; [7] -3%

— PubChem BioAssay (NCI)
